Laboratory results: the supplement of paper PMC11732987, “Enantioselective OTUD7B fragment discovery through chemoproteomics screening and high-throughput optimisation” (Communications Chemistry, 2025)

Experiments:
Assay in all cases: log2 ratio of Biotin-Ahx-Ub-VS probe labelling (fragment/DMSO); higher = less target engagement (more negative = stronger competition), active = hit call of the paper (q ≤ 0.05, log2 ratio ≤ -1)
Settings in all cases: compound concentration: 200 uM; treatment time: 3 h
USP19 = biological target: T1, USP19 (UniProt O94966)
T1 sequence (whole entry): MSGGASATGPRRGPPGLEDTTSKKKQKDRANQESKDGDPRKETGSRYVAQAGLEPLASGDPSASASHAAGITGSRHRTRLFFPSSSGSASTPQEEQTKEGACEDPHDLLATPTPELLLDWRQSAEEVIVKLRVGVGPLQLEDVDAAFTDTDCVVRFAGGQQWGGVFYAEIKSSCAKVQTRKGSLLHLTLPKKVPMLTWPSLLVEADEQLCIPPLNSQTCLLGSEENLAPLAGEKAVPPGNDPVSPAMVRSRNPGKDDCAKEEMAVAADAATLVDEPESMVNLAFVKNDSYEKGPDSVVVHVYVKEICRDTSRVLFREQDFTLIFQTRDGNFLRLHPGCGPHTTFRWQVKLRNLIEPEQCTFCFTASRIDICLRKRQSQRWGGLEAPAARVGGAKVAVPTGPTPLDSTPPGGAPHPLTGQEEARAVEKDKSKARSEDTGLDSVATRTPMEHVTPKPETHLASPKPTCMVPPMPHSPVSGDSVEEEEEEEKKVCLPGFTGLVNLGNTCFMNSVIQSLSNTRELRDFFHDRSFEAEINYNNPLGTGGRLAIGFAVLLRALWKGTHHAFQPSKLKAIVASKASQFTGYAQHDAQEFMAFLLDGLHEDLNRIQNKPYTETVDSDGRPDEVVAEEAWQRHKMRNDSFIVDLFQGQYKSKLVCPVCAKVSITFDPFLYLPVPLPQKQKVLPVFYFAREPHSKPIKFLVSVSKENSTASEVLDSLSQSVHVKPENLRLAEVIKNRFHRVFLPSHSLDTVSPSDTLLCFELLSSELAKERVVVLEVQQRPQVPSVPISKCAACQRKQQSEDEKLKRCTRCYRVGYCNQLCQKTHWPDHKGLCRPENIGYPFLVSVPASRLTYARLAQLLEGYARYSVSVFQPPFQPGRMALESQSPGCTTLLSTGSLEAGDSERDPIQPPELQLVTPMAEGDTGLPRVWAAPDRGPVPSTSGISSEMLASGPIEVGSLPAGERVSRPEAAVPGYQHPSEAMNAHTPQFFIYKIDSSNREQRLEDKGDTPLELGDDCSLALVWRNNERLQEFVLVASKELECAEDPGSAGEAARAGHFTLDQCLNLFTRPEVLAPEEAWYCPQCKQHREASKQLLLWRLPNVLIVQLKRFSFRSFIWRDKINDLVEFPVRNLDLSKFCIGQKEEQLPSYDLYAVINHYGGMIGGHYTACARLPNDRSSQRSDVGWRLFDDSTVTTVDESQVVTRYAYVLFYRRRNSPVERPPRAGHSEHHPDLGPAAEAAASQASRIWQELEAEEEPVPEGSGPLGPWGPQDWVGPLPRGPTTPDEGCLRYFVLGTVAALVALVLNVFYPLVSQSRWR
In short: (§1)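 Labelled DUBs from HEK293T lysate were NeutrAvidin-enriched, digested with LysC and trypsin, and run by diaPASEF LC-MS/MS. Before that, each 495 µg sample in Tris/CHAPS/IGEPAL buffer with protease inhibitors was treated in triplicate with fragment at 200 µM or vehicle for 3 h, then with Biotin-Ahx-Ub-VS at 0.5 µM final for 1 h. Values are average log2 ratios of fragment over vehicle by unpaired t-test, based on global-median-normalised Spectronaut label-free quantities from proteins with ≥2 unique peptides.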

USP22 = biological target: T2, USP22 (UniProt Q9UPT9)
T2 sequence (whole entry): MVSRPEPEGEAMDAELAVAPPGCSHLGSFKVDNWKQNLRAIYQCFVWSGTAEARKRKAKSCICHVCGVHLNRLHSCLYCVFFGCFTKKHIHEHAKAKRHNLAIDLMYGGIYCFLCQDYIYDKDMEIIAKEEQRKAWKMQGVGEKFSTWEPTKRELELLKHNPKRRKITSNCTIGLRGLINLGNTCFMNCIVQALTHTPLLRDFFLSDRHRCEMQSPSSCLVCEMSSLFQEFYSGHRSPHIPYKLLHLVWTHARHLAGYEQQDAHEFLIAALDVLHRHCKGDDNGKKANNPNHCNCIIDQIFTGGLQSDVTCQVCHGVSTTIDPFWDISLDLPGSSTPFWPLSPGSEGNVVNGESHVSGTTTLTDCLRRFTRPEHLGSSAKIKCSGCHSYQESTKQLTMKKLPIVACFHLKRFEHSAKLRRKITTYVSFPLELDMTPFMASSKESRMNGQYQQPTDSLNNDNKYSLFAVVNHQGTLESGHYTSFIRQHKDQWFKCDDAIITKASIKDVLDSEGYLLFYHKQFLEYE
In short: as §1

USP24 = USP24 (UniProt Q9UPU5)
Chain of USP24 (Q9UPU5 whole entry): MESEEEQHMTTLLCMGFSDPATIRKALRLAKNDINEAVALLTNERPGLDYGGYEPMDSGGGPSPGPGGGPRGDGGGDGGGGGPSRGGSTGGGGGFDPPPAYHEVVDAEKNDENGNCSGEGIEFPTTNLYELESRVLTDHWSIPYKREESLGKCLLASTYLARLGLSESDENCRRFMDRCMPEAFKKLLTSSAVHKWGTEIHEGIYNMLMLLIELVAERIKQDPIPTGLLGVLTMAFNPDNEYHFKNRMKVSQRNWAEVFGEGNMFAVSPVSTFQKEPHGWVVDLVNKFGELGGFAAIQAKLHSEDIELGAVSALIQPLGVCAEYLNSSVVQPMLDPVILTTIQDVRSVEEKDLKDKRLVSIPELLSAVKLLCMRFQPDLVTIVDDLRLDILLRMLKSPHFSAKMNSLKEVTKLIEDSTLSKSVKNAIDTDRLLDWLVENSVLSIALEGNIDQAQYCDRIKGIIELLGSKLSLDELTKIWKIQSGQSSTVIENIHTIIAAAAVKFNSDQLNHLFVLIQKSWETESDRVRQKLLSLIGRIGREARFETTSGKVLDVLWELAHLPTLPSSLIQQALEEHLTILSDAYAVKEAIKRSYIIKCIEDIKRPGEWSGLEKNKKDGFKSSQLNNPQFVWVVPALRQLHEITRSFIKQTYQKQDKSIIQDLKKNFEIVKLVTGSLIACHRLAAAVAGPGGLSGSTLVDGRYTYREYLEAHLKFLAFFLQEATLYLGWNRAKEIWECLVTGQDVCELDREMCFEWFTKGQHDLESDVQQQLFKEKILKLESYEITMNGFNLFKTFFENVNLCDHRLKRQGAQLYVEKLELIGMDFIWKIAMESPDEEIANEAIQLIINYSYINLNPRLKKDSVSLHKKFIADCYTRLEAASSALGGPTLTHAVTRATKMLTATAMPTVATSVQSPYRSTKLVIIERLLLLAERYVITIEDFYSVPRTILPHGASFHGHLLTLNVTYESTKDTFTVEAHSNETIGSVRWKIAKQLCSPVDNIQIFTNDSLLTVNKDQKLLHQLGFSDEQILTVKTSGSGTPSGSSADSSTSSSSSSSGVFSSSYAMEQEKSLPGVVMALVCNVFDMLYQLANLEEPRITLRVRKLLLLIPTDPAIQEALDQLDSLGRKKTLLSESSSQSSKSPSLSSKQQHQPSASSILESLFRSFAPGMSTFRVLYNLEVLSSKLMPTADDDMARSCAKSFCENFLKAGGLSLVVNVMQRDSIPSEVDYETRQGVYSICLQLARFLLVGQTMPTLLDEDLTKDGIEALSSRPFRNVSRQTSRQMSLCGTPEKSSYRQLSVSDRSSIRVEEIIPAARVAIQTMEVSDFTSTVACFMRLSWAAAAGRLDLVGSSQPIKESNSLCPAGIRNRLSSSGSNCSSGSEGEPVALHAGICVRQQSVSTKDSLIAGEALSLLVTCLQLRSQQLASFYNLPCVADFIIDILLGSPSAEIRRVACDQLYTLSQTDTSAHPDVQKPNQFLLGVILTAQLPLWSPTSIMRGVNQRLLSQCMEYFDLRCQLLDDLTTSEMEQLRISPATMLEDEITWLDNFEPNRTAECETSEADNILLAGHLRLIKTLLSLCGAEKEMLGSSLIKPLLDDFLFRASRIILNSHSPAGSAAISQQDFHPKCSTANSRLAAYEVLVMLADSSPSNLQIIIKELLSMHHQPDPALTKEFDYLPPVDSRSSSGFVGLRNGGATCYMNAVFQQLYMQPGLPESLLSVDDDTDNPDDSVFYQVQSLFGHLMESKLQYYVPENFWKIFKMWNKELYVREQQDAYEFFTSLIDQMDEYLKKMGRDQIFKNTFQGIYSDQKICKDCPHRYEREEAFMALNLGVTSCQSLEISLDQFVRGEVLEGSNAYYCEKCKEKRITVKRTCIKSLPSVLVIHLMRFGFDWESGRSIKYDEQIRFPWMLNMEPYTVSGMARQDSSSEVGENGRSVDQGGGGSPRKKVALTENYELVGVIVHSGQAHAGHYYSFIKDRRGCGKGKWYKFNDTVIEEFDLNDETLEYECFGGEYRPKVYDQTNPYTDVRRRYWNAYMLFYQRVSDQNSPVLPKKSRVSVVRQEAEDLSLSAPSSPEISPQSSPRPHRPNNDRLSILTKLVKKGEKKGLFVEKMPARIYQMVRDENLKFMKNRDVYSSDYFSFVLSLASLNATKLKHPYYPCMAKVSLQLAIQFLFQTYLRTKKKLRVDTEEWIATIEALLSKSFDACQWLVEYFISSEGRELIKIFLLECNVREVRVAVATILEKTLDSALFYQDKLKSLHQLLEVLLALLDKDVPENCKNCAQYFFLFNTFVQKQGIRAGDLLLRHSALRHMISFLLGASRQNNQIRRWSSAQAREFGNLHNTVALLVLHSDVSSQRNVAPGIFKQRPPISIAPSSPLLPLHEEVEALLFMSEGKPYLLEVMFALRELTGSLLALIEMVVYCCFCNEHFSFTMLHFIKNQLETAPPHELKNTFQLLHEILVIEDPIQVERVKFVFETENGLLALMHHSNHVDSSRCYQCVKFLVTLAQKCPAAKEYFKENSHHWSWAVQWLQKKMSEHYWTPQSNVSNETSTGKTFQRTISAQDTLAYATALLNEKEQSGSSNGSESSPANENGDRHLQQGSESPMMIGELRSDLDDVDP
In short: as §1

USP25 = biological target: T3, USP25 (UniProt Q9UHP3)
T3 sequence (whole entry): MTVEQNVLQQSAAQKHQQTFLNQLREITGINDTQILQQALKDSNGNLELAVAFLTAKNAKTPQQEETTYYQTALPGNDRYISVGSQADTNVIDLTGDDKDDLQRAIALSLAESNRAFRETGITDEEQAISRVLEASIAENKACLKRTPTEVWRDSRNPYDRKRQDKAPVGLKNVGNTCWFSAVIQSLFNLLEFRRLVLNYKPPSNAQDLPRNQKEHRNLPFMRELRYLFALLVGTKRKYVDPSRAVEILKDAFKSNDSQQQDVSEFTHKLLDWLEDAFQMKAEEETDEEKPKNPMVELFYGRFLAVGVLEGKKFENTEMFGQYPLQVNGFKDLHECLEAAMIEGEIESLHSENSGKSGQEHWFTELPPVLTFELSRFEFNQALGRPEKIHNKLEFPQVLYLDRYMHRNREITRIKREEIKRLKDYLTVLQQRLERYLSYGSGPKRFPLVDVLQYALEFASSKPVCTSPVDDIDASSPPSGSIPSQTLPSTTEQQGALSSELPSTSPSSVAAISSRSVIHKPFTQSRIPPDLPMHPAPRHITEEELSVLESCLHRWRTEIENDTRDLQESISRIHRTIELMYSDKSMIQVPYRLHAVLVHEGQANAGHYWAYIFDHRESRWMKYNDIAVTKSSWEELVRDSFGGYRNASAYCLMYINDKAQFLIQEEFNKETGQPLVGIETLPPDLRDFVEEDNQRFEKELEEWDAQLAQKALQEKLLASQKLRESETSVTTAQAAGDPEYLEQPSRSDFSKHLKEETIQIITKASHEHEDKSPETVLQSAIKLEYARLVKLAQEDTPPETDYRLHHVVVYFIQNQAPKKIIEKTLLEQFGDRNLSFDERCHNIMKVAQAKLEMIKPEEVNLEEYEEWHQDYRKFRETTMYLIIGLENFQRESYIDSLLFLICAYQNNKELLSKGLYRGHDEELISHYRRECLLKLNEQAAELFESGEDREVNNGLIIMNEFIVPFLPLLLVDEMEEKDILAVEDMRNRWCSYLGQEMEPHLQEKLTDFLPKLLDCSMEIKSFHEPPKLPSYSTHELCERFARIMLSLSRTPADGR
In short: as §1

USP28 = biological target: T4, USP28 (UniProt Q96RU2)
T4 sequence (whole entry): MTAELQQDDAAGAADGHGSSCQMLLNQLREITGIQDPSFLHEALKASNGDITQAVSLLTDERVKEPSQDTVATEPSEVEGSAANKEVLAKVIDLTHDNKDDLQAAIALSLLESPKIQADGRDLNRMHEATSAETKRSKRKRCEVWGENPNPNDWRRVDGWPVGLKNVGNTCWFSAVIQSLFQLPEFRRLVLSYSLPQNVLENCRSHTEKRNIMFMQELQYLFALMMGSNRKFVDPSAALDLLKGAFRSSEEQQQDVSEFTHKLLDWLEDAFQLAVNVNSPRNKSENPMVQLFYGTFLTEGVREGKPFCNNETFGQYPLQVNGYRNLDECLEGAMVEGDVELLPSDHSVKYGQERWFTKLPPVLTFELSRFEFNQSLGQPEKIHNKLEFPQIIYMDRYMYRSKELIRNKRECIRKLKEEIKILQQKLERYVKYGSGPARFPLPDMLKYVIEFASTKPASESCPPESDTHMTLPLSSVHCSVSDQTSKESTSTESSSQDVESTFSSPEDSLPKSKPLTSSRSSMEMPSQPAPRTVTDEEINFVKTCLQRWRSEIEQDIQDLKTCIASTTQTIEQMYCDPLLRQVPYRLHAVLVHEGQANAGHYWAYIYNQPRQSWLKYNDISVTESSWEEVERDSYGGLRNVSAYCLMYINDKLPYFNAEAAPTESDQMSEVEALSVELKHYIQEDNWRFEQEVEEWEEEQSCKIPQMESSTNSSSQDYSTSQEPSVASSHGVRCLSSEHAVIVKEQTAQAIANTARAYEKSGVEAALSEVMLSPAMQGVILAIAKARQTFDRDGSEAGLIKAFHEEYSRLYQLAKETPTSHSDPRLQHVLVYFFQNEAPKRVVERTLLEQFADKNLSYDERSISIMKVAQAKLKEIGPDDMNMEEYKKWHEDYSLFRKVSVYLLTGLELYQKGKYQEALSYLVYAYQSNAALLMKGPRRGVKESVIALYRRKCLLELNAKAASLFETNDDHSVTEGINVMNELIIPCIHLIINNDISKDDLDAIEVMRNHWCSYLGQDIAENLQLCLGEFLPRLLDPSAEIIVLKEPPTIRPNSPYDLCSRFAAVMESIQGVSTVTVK
In short: as §1

Measured: log2 ratio of Biotin-Ahx-Ub-VS probe labelling

CN(CCc1ncc(Br)cn1)C(=O)CCl.Cl
inactive: USP19 -0.155 | USP22 -0.0976 | USP24 -0.487 | USP25 -0.445 | USP28 -0.622
